{"source": "PubChem BioAssay (NCATS)", "note": "Inconclusive results are not listed. A call without a number means that no potency is given here. Activity calls are given as the source filed them. Calls come from the whole dose curve; as a rule, active = well fitted cell-killing curve with a large enough effect; inconclusive = small, poorly fitted or top-dose-only effect, or effect the other way; inactive = no such curve, though single readings can be large or run the other way. Where a SMILES comes first, the peptide text is derived from it. Bridges are numbered along the chain shown (N, C = ends). [ ]: non-standard residue; d: D form. The star is where a group is joined. ξ: configuration not given here. d(aThr) = C[C@@H](O)[C@@H](N)C(=O)O; ξThr(3R) = C[C@@H](O)C(N)C(=O)O; X3 = CC[C@@H](C)CCCCC(=O)*; dDab = NCC[C@@H](N)C(=O)O", "data": [{"test": "qHTS assay to identify small molecule inhibitors of chordoma cells - UCH-1 (AID 1259355); note: nearly all actives have a fitted effect of over 55% in size; note: potency is the fitted concentration of half-maximal effect", "conditions": "UCH-1 chordoma viability, CellTiter-Glo, 48 h, combination, with auranofin plus four topoisomerase inhibitors; series mostly up to 46.1 µM", "outline": "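Seed 800 cells per well; incubate overnight at 37 C, 5% CO2. Add test compounds (15 concentrations), then the auranofin–topoisomerase-agent combination. Incubate 48hr, add CellTiter-Glo, wait 30min, read luminescence.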", "values": [{"compound": "CC[C@@H](C(=O)[C@@H](C)[C@@H](O)[C@H](C)[C@@H]1O[C@@H]([C@@H](CC)C(=O)O)CC[C@@H]1C)[C@H]1O[C@]2(C=C[C@@H](O)[C@]3(CC[C@@](C)([C@H]4CC[C@](O)(CC)[C@H](C)O4)O3)O2)[C@H](C)C[C@@H]1C", "Potency": "11.2 µM (active)"}, {"compound": "CC(C)[C@@H](N)C(=O)O", "Potency": "inactive"}, {"compound": "NC[C@H]1O[C@H](O[C@H]2[C@H](O)[C@@H](O[C@H]3O[C@H](CO)[C@@H](O)[C@H](N)[C@H]3O)[C@H](N)C[C@@H]2N)[C@H](N)C[C@@H]1O", "Potency": "inactive"}, {"compound": "OCCCNc1ccccc1", "Potency": "inactive"}, {"compound": "OC[C@H]1OC([S-])[C@H](O)[C@@H](O)[C@@H]1O.[Au+]", "note": "(stereo partly drawn)", "Potency": "inactive"}, {"compound": "CC(=O)c1ccc2c(c1)N(CCCN1CCN(CCO)CC1)c1ccccc1S2", "Potency": "inactive"}, {"compound": "O=C1C2CC3CC1CC(O)(C3)C2", "Potency": "inactive"}, {"compound": "O=C1/C(=C\\c2cccs2)CCC/C1=C\\c1cccs1", "Potency": "inactive"}, {"compound": "COc1ccc(C[C@H](C)NC[C@@H](O)c2ccc(O)c(NC=O)c2)cc1", "Potency": "inactive"}, {"compound": "CCN(CC)C(=O)c1cccnc1", "Potency": "inactive"}, {"compound": "O=S(=O)(O)CCCS(=O)(=O)O", "Potency": "inactive"}, {"compound": "CO/N=C(\\C(=O)N[C@@H]1C(=O)N2C(C(=O)O)=CCS[C@H]12)c1csc(N)n1", "Potency": "inactive"}, {"compound": "NCC[C@H](O)C(=O)N[C@@H]1C[C@H](N)[C@@H](O[C@H]2O[C@H](CN)[C@@H](O)[C@H](O)[C@H]2O)[C@H](O)[C@H]1O[C@H]1O[C@H](CO)[C@@H](O)[C@H](N)[C@H]1O", "Potency": "inactive"}, {"compound": "CN(C)c1ccc(C(=C2C=CC(=[N+](C)C)C=C2)c2c(O)c(S(=O)(=O)[O-])cc3cc(S(=O)(=O)O)ccc23)cc1", "Potency": "14.1 µM (active)"}, {"compound": "COC(=O)CC[C@H](N)C(=O)O", "Potency": "inactive"}, {"compound": "CO[C@H]1C[C@H](O[C@@H]2/C(C)=C/C[C@@H]3C[C@@H](C[C@]4(CC[C@H](C)[C@@H](C5CCCCC5)O4)O3)OC(=O)[C@@H]3C=C(C)/C(=N/O)[C@H]4OC/C(=C\\C=C\\[C@@H]2C)[C@]43O)O[C@@H](C)[C@@H]1O", "Potency": "inactive"}, {"compound": "O=C1c2ccccc2CN2C(=O)c3ccccc3CN12", "Potency": "inactive"}, {"compound": "CN1C(C(=O)Nc2ccccn2)C(=O)c2sc(Cl)cc2S1(=O)=O", "note": "(stereo not drawn)", "Potency": "inactive"}, {"compound": "Cc1c(Cl)cccc1Nc1ncccc1C(=O)O", "Potency": "inactive"}, {"compound": "CC[C@@H](C)CCCCC(=O)N[C@H](CCN)C(=O)N[C@@H](C(=O)N[C@H](CCN)C(=O)N[C@@H]1CCNC(=O)C([C@@H](C)O)NC(=O)[C@@H](CCN)NC(=O)[C@@H](CCN)NC(=O)[C@@H](CC(C)C)NC(=O)[C@@H](Cc2ccccc2)NC(=O)[C@@H](CCN)NC1=O)[C@@H](C)O", "note": "(stereo partly drawn) (X3-[dDab][d(aThr)][dDab][dDab][dDab][dF][dL][dDab][dDab][ξThr(3R)]; lactam 4-C)", "Potency": "inactive"}, {"compound": "CC(C)OC(=O)Nc1ccc2nc(-c3cscn3)[nH]c2c1", "Potency": "inactive"}, {"compound": "CN1CCC(OC(=O)C(Oc2ccc(Cl)cc2)Oc2ccc(Cl)cc2)CC1", "Potency": "inactive"}, {"compound": "C[C@]12CCC(=O)C[C@@H]1CC[C@@H]1[C@@H]2CC[C@]2(C)C=CC[C@@H]12", "Potency": "inactive"}, {"compound": "CC(=O)Nc1ccc(OC(C)=O)cc1", "Potency": "inactive"}, {"compound": "C[Se]CC[C@H](N)C(=O)O", "Potency": "inactive"}, {"compound": "CC(=O)N[C@@H]([C@@H](O)[C@H](O)[C@H](O)CO)[C@@H](O)CC(=O)C(=O)O", "Potency": "inactive"}, {"compound": "[O]=[Bi][O]C(=O)[O][Bi]=[O]", "Potency": "inactive"}, {"compound": "Cc1ncc(C[n+]2csc(CCOP(=O)(O)O)c2C)c(N)n1", "Potency": "inactive"}, {"compound": "CCCC(=O)O", "Potency": "inactive"}, {"compound": "CC(=O)Oc1cccc2c1C(=O)c1c(OC(C)=O)cc(C(=O)O)cc1C2=O", "Potency": "inactive"}, {"compound": "CCc1ncnc2cc(OC)c(OC)cc12", "Potency": "inactive"}, {"compound": "NCC[C@H](O)C(=O)N[C@@H]1C[C@H](N)[C@@H](O[C@H]2O[C@H](CN)CC[C@H]2N)[C@H](O)[C@H]1O[C@H]1O[C@H](CO)[C@@H](O)[C@H](N)[C@H]1O", "Potency": "inactive"}, {"compound": "c1ccc2c(c1)OCC(CN1CCCCC1)O2", "note": "(stereo not drawn)", "Potency": "inactive"}, {"compound": "CC[C@H](C)[C@@H]1NC(=O)[C@H](Cc2ccc(O)cc2)NC(=O)[C@@H](N)CSSC[C@@H](C(=O)N2CCC[C@H]2C(=O)N[C@@H](CC(C)C)C(=O)NCC(N)=O)NC(=O)[C@H](CC(N)=O)NC(=O)[C@H](CCC(N)=O)NC1=O", "Potency": "inactive"}, {"compound": "CC1=C(/C=C/C(C)=C/C=C/C(C)=C/C(=O)Oc2c(C)c(C)c3c(c2C)CC[C@@](C)(CCC[C@H](C)CCC[C@H](C)CCCC(C)C)O3)C(C)(C)CCC1", "Potency": "inactive"}, {"compound": "Cc1cc(C(=O)NCCc2ccc(S(=O)(=O)NC(=O)NN3CCCCCC3)cc2)no1", "Potency": "inactive"}, {"compound": "CCC(Oc1ccccc1)C(=O)N[C@@H]1C(=O)N2[C@@H]1SC(C)(C)[C@@H]2C(=O)O", "note": "(stereo partly drawn)", "Potency": "inactive"}, {"compound": "CC(C)C[C@H](NC(=O)[C@@H](Cc1c[nH]c2ccccc12)NC(=O)[C@H](Cc1ccc(O)cc1)NC(=O)[C@H](CO)NC(=O)[C@H](Cc1c[nH]c2ccccc12)NC(=O)[C@H](Cc1cnc[nH]1)NC(=O)[C@@H]1CCC(=O)N1)C(=O)N[C@@H](CCCN=C(N)N)C(=O)N1CCC[C@@H]1C(=O)NCC(N)=O", "Potency": "inactive"}]}]}
